Shown are actives, neighbours in structure and some others; about 3.5% of the full set was active somewhere.
GDH-TPI counter-1 – inhibits GDH-TPI coupling enzymes, artifact for Mtb FBA screen | 1.2% of 360,000 active | GDH-TPI coupled enzyme counterscreen, NADH absorbance | inhibition, % at 4.8 µM; in the data active = inhibition above about 30%;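 note: 0% = DMSO wells and 100% = wells lacking the enzyme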
Mtb UGM inh – inhibitors of M. tuberculosis UDP-galactopyranose mutase; P9WIQ1; purified UGM, fluorescence polarization probe displacement; inhibition, % at 10 µM; 0.06% of 320,000 active; AID 504406; in the data active = inhibition above about 10%, passing the limit was not always enough; inconclusive = no clear call, values can overlap the other calls
Target sequence (P9WIQ1 whole entry, looked up): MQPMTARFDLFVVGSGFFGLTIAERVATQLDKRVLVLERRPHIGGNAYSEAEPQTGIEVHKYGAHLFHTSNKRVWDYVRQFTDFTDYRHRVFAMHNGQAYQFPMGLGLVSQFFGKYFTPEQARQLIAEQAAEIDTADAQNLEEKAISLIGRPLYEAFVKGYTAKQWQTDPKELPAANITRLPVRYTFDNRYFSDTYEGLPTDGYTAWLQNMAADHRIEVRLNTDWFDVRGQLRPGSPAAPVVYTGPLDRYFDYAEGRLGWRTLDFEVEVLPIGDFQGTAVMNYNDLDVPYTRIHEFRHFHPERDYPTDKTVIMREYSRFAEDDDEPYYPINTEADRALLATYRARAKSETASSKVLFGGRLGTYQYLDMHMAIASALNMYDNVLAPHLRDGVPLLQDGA
Mtb FBA inh – inhibits M. tuberculosis FBA enzyme; purified M. tuberculosis FBA, fluorescence read-out; inhibition, % at 1 µM; 2.3% of 360,000 active; AID 588726;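 note: 0% = vehicle and 100% = reference inhibitor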
Rv3671c inh – inhibitors of M. tuberculosis serine protease Rv3671c; inhibition, % at 5.96 µM; AID 2606; 0.048% of 320,000 active; P9WHR9; in the data active = inhibition above about 38%;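 note: extracellular domain of Rv3671c used as enzyme; 0% = enzyme with DMSO and 100% = no enzyme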
Mtb FBA inh conf – Mtb FBA inhibition, confirmed. AID 651616. inhibition, % at 1 µM. purified M. tuberculosis FBA, fluorescence read-out. 78% of 5,600 active. shares compounds with Mtb FBA inh;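 note: 0% = vehicle wells and 100% = reference inhibitor wells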
GDH-TPI counter-2 – inhibits GDH-TPI coupling enzymes, flagging Mtb FBA hits | shares compounds with Mtb FBA inh | 81% of 5,600 active | inhibition, % at 1 µM | GDH-TPI coupled enzyme counterscreen, fluorescence | AID 652141; in the data active = inhibition above about 10%
Active calls of the source: *; u = inconclusive; x = not tested or not shown; + = active, no number. Cut-off read from the data, not from the text of the source, unless noted: active = inhibition above about 27%; inactive = the rest.

SMILES	GDH-TPI counter-1	Mtb UGM inh	Mtb FBA inh	Rv3671c inh	Mtb FBA inh conf	GDH-TPI counter-2
O=c1[nH]c(=S)[nH]c2nc(-c3cccs3)cc(C(F)(F)F)c12	17	-3	32*	-1	94*	76*
CCn1cc(C(=O)NN)c(=O)c2cc(F)c(N3CCN(C)CC3)cc21	10	3	4	-1	x	x
CN(Cc1cnccn1)C(=O)CC1C(=O)NCCN1Cc1cccc(Oc2ccccc2)c1 (configuration not stated)	5	0	28*	4	85*	77*
CCC(C)NC(=O)c1cc2c(=O)[nH]c3ccc(C)cc3c2s1 (configuration not stated)	24	1	70*	-46	89*	65*
O=C(Nc1nnc(/C=C/c2ccccc2)s1)c1ccco1	74*	2	34*	4	-1	0
COc1ccc(Nc2nc3ccccc3n2C)cc1	-4	1	2	-6	x	x
Clc1ccccc1-c1cccc2nccn12	-5	x	35*	x	0	-5
COc1ccc(/C=N/Nc2cc(N(C)C)nc(N(C)C)n2)cc1	24	1	2	-15	x	x
O=C(NCc1cccnc1)/C(=C/c1ccc(Cl)cc1)NC(=O)c1ccccc1	-9	2	-5	-1	x	x
COc1cccc(CN(CCC(C)C)S(=O)(=O)c2cc(Br)ccc2Br)c1	0	x	-2	x	x	x
CCc1ccc(CN(C)C(=O)c2ccc3c(c2)OCCO3)cc1	-4	0	-1	-5	x	x
COC(=O)c1ccc(C(=O)OC)c(NC(=S)N2CCC(C(N)=O)CC2)c1	2	0	18	6	x	x
Cc1ccc(-c2cc(-c3ccc(C)cc3)[n+](-c3ccc(C(=O)O)cc3)c(-c3ccc(C)cc3)c2)cc1	24	2	19	-4	x	x
COc1ccc(-c2nnc(-c3ccccc3)o2)cc1OC	1	1	31*	-2	149*	107*
Cc1c(O)cnc2nn(-c3ccccc3)c(=N)n12	x	x	91*	x	81*	52*
NS(=O)(=O)c1ccc(CCNC(=O)c2cc(=O)[nH]c3ccccc23)cc1	14	-2	4	-2	x	x
Cc1cc(C)c(C)c(S(=O)(=O)N2CCC(C(=O)NNC(=O)c3ccccc3O)CC2)c1C	4	x	39*	13	133*	113*
O=C1Nc2ccc(S(=O)(=O)NCc3ccco3)c3cccc1c23	7	0	26	-1	x	x
COCCNC(=O)/C(C#N)=C/c1c(N2CCCCCC2)nc2ccccn2c1=O	25	0	87*	-9	45*	47*
COc1ccc(C2C3=C(CCCC3=O)Nc3c(-c4ccccc4)c(C)nn32)cc1 (configuration not stated)	45*	2	97*	-2	169*	135*
OCc1cn(-c2ccccc2)nc1-c1ccco1	0	2	7	-5	x	x
CCOC(=O)c1c(-c2ccccc2)oc2ccc(OCC(O)CN(C)C)cc12 (configuration not stated)	6	0	48*	-7	44*	32*
CCOc1cc(-c2cc(-c3ccccc3)nc(N)c2C#N)ccc1O	0	1	4	-16	x	x
Cn1nc(C(C)(C)C)cc1C(=O)N1CCCCC1c1cc(C(=O)NCc2cccnc2)no1 (configuration not stated)	4	x	-2	x	x	x
CC12CCC(=O)C=C1CCC1C2C(O)CC2(C)C1CCC2(O)C(=O)COC(=O)COCC(=O)O (configuration not stated)	8	x	0	x	x	x
SMILES	GDH-TPI counter-1	Mtb UGM inh	Mtb FBA inh	Rv3671c inh	Mtb FBA inh conf	GDH-TPI counter-2
CCOC(=O)C1CCN(S(=O)(=O)c2ccc3c4c(cccc24)C(=O)N3CC)CC1	27	0	43*	-4	49*	30*
COc1ccc(-c2ccc3c(c2)CN(C(=O)NC2CCCCC2)Cc2cnnn2-3)cc1	x	x	86*	x	52*	41*
C=CCn1c(-c2ccc(OC)cc2)nc2ccccc21	-9	0	9	-6	x	x
Nc1c(C(=O)C2CC2)sc2nc(-c3cccs3)cc(C(F)(F)F)c12	2	6	57*	0	44*	30*
O=C(Cc1ccccc1)Nc1ccc(NC(=O)c2ccco2)cc1Cl	-9	2	2	-8	x	x
O=C(Nc1nc2ccccc2[nH]1)c1ccccc1O	15	0	47*	0	+	+
O=C(O)C1CCC(Cn2c(SCc3cc(=O)n4cc(Cl)ccc4n3)nc3ccsc3c2=O)CC1 (configuration not stated)	-4	2	0	6	x	x
NC(=O)NC(CC(=O)NCc1ccc2c(c1)OCO2)c1ccccc1Cl (configuration not stated)	2	-1	4	-4	x	x
CC1C(c2ccccc2)=Nn2c(=O)n(-c3ccccc3)c(=O)n21 (configuration not stated)	1	x	103*	x	+	+

High-throughput results (PubChem BioAssay)
